According to PubChem BioAssay (NCI):
This is part of a sample that, as a whole, favours compounds with a hit. Of some 79,000 tested, about 15% had one in any assay. Unmarked numbers belong to inactive results. Active and inactive are the calls of the source. Rule as the data show it: active = growth inhibition above about 70%; inactive = the rest.

Assays:
[1] = NCI Yeast Anticancer Drug Screen. Data for the rad50 strain (AID 155);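 also: 0% = growth of vehicle-only cultures of the same strain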; conditions: S. cerevisiae rad50 strain growth inhibition, active compounds read high
Outline: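 Growth of the mutant yeast was measured after compound exposure and referenced to vehicle-treated cultures.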

[2] = NCI Yeast Anticancer Drug Screen. Data for the mec2-1 strain (AID 157); conditions: S. cerevisiae mec2-1 strain, active compounds read high
Outline: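 Each compound was tested on mec2-1 yeast, a strain altered in DNA damage repair or cell cycle control. Growth inhibition is reported relative to vehicle.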

[3] = NCI Yeast Anticancer Drug Screen. Data for the sgs1 mgt1 strain (AID 161);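 also: 0% = growth of cultures given vehicle only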; conditions: S. cerevisiae sgs1 mgt1 strain, active compounds read high
Outline: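 Test agents were incubated with a DNA-repair-mutant yeast strain. Growth was then read and compared against vehicle-treated controls.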

[4] = NCI Yeast Anticancer Drug Screen. Data for the cln2 rad14 strain (AID 165);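 also: 0% = growth equal to vehicle treated cultures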; conditions: S. cerevisiae cln2 rad14 strain, active compounds read high
Outline: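 Test compounds were added to cln2 rad14 yeast cultures; inhibition of growth was then determined by comparison with vehicle treatment.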

[5] = NCI Yeast Anticancer Drug Screen. Data for the bub3 strain (AID 167); conditions: S. cerevisiae bub3 mutant strain, active compounds read high
Outline: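 Whole-cell yeast assay. The mutant strain was incubated with compounds, and growth inhibition was determined by comparison with vehicle-treated cells.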

[6] = NCI Yeast Anticancer Drug Screen. Data for the mlh1 rad18 strain (AID 175); conditions: S. cerevisiae mlh1 rad18 strain growth inhibition, active compounds read high
Outline: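 Inhibition values reflect reduced growth of mutant yeast versus vehicle-treated controls following compound exposure; the mutations affect DNA damage repair.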

[7] = at 5.0 µM (retest, dose inferred, filed as 0.5)
[8] = at 50.0 µM (retest, dose inferred, filed as 5.0)

Compound | growth inhibition [1, 7] | growth inhibition [1, 8] | growth inhibition ([1]; at 50.0 µM) | growth inhibition [2, 7] | growth inhibition [2, 8] | growth inhibition ([2]; at 50.0 µM) | growth inhibition [3, 7] | growth inhibition [3, 8] | growth inhibition ([3]; at 50.0 µM) | growth inhibition [4, 7] | growth inhibition [4, 8] | growth inhibition ([4]; at 50.0 µM) | growth inhibition [5, 7] | growth inhibition [5, 8] | growth inhibition ([5]; at 50.0 µM) | growth inhibition [6, 7] | growth inhibition [6, 8] | growth inhibition ([6]; at 50.0 µM)
CC(c1ccc2ccccc2c1)c1c(F)cccc1C(=O)O (stereo not given) | 2% | 50% | 98.7% (active) | 0% | 54% | 98.3% (active) | 0% | 12% | 97.2% (active) | -4% | 64% | 98.6% (active) | -9% | 41% | 97.6% (active) | – | – | –
Cn1c(=O)c2c(nc(CCCCCCCc3nc4c(c(=O)n(C)c(=O)n4C)n3C)n2C)n(C)c1=O | 4% | 5% | 48.9% | 1% | 18% | 23.3% | 2% | 10% | 42% | 2% | 10% | 60.2% | 7% | 4% | 16.7% | -2% | 9% | 35.8%
COc1ccc(S(=O)(=O)O)cc1-n1nc(C(=O)Nc2ccccc2)n[n+]1-c1cc(S(=O)(=O)[O-])ccc1OC | 2% | 9% | 19.1% | 1% | 3% | 39.8% | 10% | 4% | 22% | 0% | 2% | 0.4% | -3% | 2% | -10.6% | – | – | –
CCCCN(CCCC)CC(O)c1cc(-c2ccc(Cl)cc2)nc2c(-c3ccccc3)cccc12 (stereo not given) | -1% | 30% | 52.8% | -5% | 13% | 36.3% | 0% | 54% | 80.8% (active) | -7% | 22% | 13.8% | -4% | 24% | 8.15% | – | – | –
C=CCOc1cc(NC(=S)c2sccc2C)ccc1Cl | 3% | 88% (active) | 81.5% (active) | -5% | 89% (active) | 87.2% (active) | -9% | 88% (active) | 85% (active) | 2% | 89% (active) | 80.2% (active) | 28% | 94% (active) | 81.3% (active) | – | – | –
Cc1cc(O)c2c(c1)OC1(C)CCC3C(C)(C)CCCC34COC2C14 (stereo not given) | 18% | 97% (active) | 89.5% (active) | 16% | 98% (active) | 87.5% (active) | 17% | 98% (active) | 90.6% (active) | 27% | 98% (active) | 88.5% (active) | 6% | 98% (active) | 85.5% (active) | – | – | –
c1ccc(C2CC(c3ccc4ccccc4c3)=Nc3ccccc3S2)cc1 (stereo not given) | 0% | 40% | 76.8% (active) | -4% | 72% (active) | 50.6% | 8% | 78% (active) | 80.8% (active) | -11% | 19% | 69.5% | 21% | 91% (active) | 96.5% (active) | – | – | –
Cc1cccc(C)c1NC(=O)CCc1nnc(N)n1N | 17% | 4% | -20.6% | -1% | -3% | 3.75% | 7% | -2% | 18.8% | -6% | 6% | -23.4% | -3% | -2% | 8.7% | -3% | -1% | 16.4%
O=C1CC(c2ccccc2Cl)C(c2ccccc2Cl)C1 (stereo not given) | -2% | 97% (active) | 97.5% (active) | -6% | 98% (active) | 96% (active) | -7% | 96% (active) | 96.7% (active) | -2% | 97% (active) | 95.5% (active) | 0% | 97% (active) | 97.2% (active) | -2% | 96% (active) | 97.2% (active)
O=C(CSc1cc[o+]cc1)c1cccc([N+](=O)[O-])c1 | 0% | 49% | 65.8% | 2% | 87% (active) | 81.8% (active) | 4% | 86% (active) | 68% | -5% | 53% | 78.5% (active) | 4% | 92% (active) | 97.1% (active) | -3% | 85% (active) | 93.5% (active)
CC1=C(C(=O)Nc2cccc3ccccc23)C(c2cccc([N+](=O)[O-])c2)C(C(=O)Nc2cccc3ccccc23)=C(C)N1 | 27% | 40% | 76.2% (active) | 22% | 50% | 60.2% | 7% | 32% | 77.1% (active) | -3% | 14% | 70.6% (active) | 34% | 58% | 81.5% (active) | -22% | 23% | 88.1% (active)
